# Assay outcomes deposited in PubChem by National Center for Advancing Translational Sciences (NCATS).
# Vif-APOBEC3F blk – inhibitors of Vif-A3F interaction. 390,000 tested, 0.2% active. Potency, µM (doses to about 46.1 µM), inactives show top-dose activity, negative = active. HeLa A3F-eYFP + Vif (tagged APOBEC3F with the HIV-1 protein that degrades it), YFP fluorescence increase; further: potency means the concentration at half of the fitted maximal effect; % of control where 0% means no effect; nearly all actives have a fitted effect of over 65% in size
#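 HeLa cells stably expressing A3F-eYFP plus Vif, plated and incubated overnight at 37 deg C, then exposed to compounds overnight at 37 deg C. Blocked degradation read as raised yellow fluorescence (Ex 488/Em 500-530).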
# MCF10A rerep – induces DNA re-replication in MCF 10a normal breast cells. MCF 10A DNA re-replication, Hoechst nuclear intensity, 48 h. 350,000 tested, 2.9% active. Potency, µM (titrated, usually from 46.1 µM), for inactives: at the top dose activity, positive = re-replication, most hits filed as activators; further: potency means the concentration at half of the fitted maximal effect; % of control where 0% means no effect; nearly all actives have a fitted effect of over 50% in size
# IL-1B inflam inh – inhibitors of inflammasome signaling (IL-1 beta secretion); activity change, % at 57.5 µM; 360,000 tested, 4.7% active; THP-1 LPS/ATP IL-1B secretion, AlphaLISA, 16 h; stronger effect = lower value; in the data active means activity change below about -50%; inconclusive means mostly about -30% to -49%; further: on the % scale 0 is the no-effect control and ±100 the full control effect
#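 THP-1 cells pretreated 1 hr with compounds (up to 57.5 uM final), then stimulated with LPS (250 ng/mL final) plus ATP (1.25 mM final); secreted IL-1B measured by AlphaLISA after 16 hr, decreased signal indicating inhibition.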
# SW480 rerep – DNA re-replication induction in SW480 cells; Potency, µM (titrated, usually from 46.1 µM), for the others: at the highest dose re-replication activation, actives largely listed as activators; SW480 DNA re-replication, Hoechst DNA content imaging, 48 h; 340,000 tested, 1.8% active; further: potency means the concentration at half of the fitted maximal effect; % of control where 0% means no effect; nearly all actives have a fitted effect of over 55% in size
#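 Treated cells incubate 48 hr (37 C, 5% CO2), are stained 40 min with Hoechst, and nuclear fluorescence is enumerated; a rise in nuclei with high DNA signal marks re-replication.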
# Vif-APOBEC3G blk – inhibitors of Vif-APOBEC3G interaction | 410,000 tested, 0.076% active | Potency, µM (series often up to 46.1 µM), inactives show at the top dose activity, negative = active, usual class: inhibitors | AID 602310 | Q9HC16 | HeLa A3G-eYFP + Vif (tagged APOBEC3G with the HIV-1 protein that degrades it), YFP fluorescence, overnight; further: potency means the concentration at half of the fitted maximal effect; on the % scale 0 is the no-effect control and ±100 the full control effect; nearly all actives have a fitted effect of over 60% in size
# Target sequence (Q9HC16 whole entry, looked up): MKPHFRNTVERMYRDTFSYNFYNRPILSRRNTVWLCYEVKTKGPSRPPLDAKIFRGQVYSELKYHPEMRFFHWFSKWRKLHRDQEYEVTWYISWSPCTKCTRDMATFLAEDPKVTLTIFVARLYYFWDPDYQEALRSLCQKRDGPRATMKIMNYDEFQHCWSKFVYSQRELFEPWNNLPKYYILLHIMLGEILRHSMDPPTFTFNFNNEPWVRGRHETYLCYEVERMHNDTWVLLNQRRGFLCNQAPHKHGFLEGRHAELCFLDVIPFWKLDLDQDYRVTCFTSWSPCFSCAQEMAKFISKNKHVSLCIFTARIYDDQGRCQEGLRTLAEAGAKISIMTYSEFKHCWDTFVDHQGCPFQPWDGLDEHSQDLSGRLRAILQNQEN
#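 HeLa cells stably expressing Vif and C-terminally eYFP-tagged A3G, seeded overnight at 37 deg C, then exposed to compound by pintool overnight at 37 deg C. Rise in yellow fluorescence (Ex 488/Em 500-530, Acumen) marks blocked Vif-driven A3G degradation.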
# Giardia killer – kills Giardia lamblia; Giardia lamblia trophozoite viability; activity change, % at 7.66 µM, hits read low; 340,000 tested, 0.15% active; in the data active means activity change below about -80%; inconclusive means between about -30% and that limit;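 further: parasites exposed to compound for two days anaerobically before the ATP read; on the % scale 0 is the no-effect control and ±100 the full control effect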
#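 Anaerobic 48 hrs incubation at 37 deg C of 100 trophozoites/well with test compounds; ATPLite 1-Step luminescence, 15-30 min RT, reports cellular ATP as viability.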
# * hit, by the source's call; ? = inconclusive; · = not tested or not shown; [ ] = remark or other dose. The list is not random: actives were taken first. Their share in the collection is about 6.9%. Unless noted, the call rests on the fitted dose curve; in most records, active means well fitted curve in the direction sought with a large enough effect; inconclusive means small, poorly fitted or top-dose-only effect, or another doubt; inactive means no such curve, though single readings can be large; an effect the other way counts as inactive or inconclusive.
SMILES,Vif-APOBEC3F blk,MCF10A rerep,IL-1B inflam inh,SW480 rerep,Vif-APOBEC3G blk,Giardia killer
Cn1nnnc1Sc1ncnc2scc(-c3ccsc3)c12,-8%,16µM*,·,?,-22%,?
COc1ccc(C(NC(=O)c2cccnc2)c2cc(Cl)c3cccnc3c2O)cc1OC (configuration not stated),-3%,13µM*,94,?,-12%,-1
CCn1c(C)c(C)c2cc(C(=O)N3CCc4ccccc4C3)ccc21,5%,3.7µM*,26,?,-17%,-26
Cc1[nH][nH]c(=O)c1C(c1ccccc1[N+](=O)[O-])C(C#N)C#N (configuration not stated),1%,-16%,-146*,-31%,-5%,-10
O=[N+]([O-])c1cccc(/C=N/Nc2cc(Cl)nc(-c3ccccc3)n2)c1,-9%,10%,-77*,17%,-1%,-3
COc1ccc(NC(=O)CSc2nc3ccccc3nc2N2CCCC2)cc1,-13%,25%,-19,3%,-4%,10
CCCCOC(=O)c1ccc(NC(=O)c2csnn2)cc1,3%,·,·,·,2%,·
CC(=O)O[C@@H]1[C@@H](O)CN[C@@H]1Cc1ccccc1,·,·,·,·,-7%,-83*
CC(=O)C1=C(C)NC(SCC(N)=O)=C(C#N)C1c1cccnc1 (configuration not stated),-1%,21µM*,19,-2%,1%,-12
CC(C)c1ccc(Nc2c([N+](=O)[O-])c(=O)n(C)c3ccccc23)cc1,0%,7%,-66*,-5%,4%,0
O=[N+]([O-])c1cc(S(=O)(=O)Oc2ccccc2)ccc1Cl,11%,?,-101*,3.3µM*,-10%,15
CCOC(=O)Cc1c(C)nc2c(-c3ccc(Cl)cc3)c(C)nn2c1C,-3%,23µM*,-84*,?,0%,23
NC(=S)N/N=C1\CCSc2ccc(Cl)cc21,?,-2%,-2,18µM*,-3%,31
CCCNC(=O)C1=CC(c2ccc3c(c2)OCO3)=NS(=O)(=O)N1C,0%,·,·,·,0%,·
CCC(=O)Nc1cccc(-c2cnc3ccccc3n2)c1,-4%,-2%,30,-1%,0%,-17
Cc1ccc(Cl)cc1NC(=O)C(=O)NCCc1sc(-c2ccc(F)cc2)nc1C,-2%,·,·,·,-1%,·
COc1ccc(OC(C)C(=O)NCc2nc(-c3cccc(C)c3)no2)cc1 (configuration not stated),1%,·,·,·,1%,·
NS(=O)(=O)c1ccc(N/N=C/c2cn(-c3ccccc3)nc2-c2ccccc2)c([N+](=O)[O-])c1,-13%,23%,-78*,-33%,-5%,-9
CC(C)Nc1nc(Nc2ccccc2Cl)c2sccc2n1,·,·,-63*,·,-3%,·
CCOc1ccc(Cl)cc1C1CC(=O)Nc2cc(OC)c(OC)c(OC)c21 (configuration not stated),-4%,·,·,·,-2%,·
Cc1ccc(C(=O)CSC2=C(C#N)C(c3ccco3)C3=C(CC(C)(C)CC3=O)N2)cc1 (configuration not stated),·,?,-85*,?,0%,-13
C(=C\c1nc2ccccc2nc1/C=C/c1ccc2c(c1)OCO2)/c1ccc2c(c1)OCO2,·,·,·,·,-1%,·
CSc1ccc(Cl)c(C(=O)Nc2ccc(Cl)cn2)c1,-1%,21µM*,28,21µM*,?,1
CC(Oc1ccc(Br)cc1)C(=O)NC1CCN(Cc2ccccc2)CC1 (configuration not stated),-3%,24%,-81*,20%,1%,-15
CCOC(=O)C1(Cc2ccccc2)CCN(Cc2cccc3nccnc23)CC1,9%,3%,-64*,8%,-14%,6
SMILES,Vif-APOBEC3F blk,MCF10A rerep,IL-1B inflam inh,SW480 rerep,Vif-APOBEC3G blk,Giardia killer
COc1ccc2c(c1)c1c(c(=O)n(Cc3ccccc3)c(=O)n1CC(=O)Nc1ccccc1F)n2C,-22%,·,·,·,4%,·
Cn1c(SCC(=O)Nc2nc3ccccc3s2)ncc(C(=O)Nc2ccc(Cl)cc2)c1=O,11%,·,·,·,-3%,·
COc1ccc(C(=O)C(CCCCC(CN(C)C)C(=O)c2ccc(OC)cc2)CN(C)C)cc1 (configuration not stated),-3%,?,-10,?,3%,11
O=C(CCl)N1CCN(S(=O)(=O)Cc2ccccc2)CC1,6%,?,-100*,211%,?,18
CCCCN1CC(c2nc3ccccc3n2CCCCOc2c(C)cccc2C)CC1=O (configuration not stated),0%,·,·,·,-1%,·
Nc1nc(Nc2ccccc2)nc2ccccc12,2%,0%,-113*,-8%,-9%,?
Cc1ccc(NC(=O)c2c(NC(=O)c3ccco3)sc3c2CCC(C(C)(C)C)C3)c(C)c1 (configuration not stated),3%,·,·,·,3%,·
Cc1nn(C)c(C)c1NS(=O)(=O)c1ccc(N2CCCC2=O)cc1,2%,?,-57*,63%,?,0
Fc1ccc2c(c1)C1OCCCC1C(c1ccccc1)N2 (configuration not stated),-7%,6.5µM*,5,?,-29%,-2
O=C(COc1ccc(-c2ccccc2)cc1)N/N=C/c1ccccc1Br,·,-1%,-9,2%,1%,-5
COc1cccc(/C=C/c2cnc3ccccc3n2)c1OC,·,·,·,·,-1%,·
Cc1ccccc1NC1=C(Cl)C(=O)OC1OC(=O)c1ccccc1C (configuration not stated),-1%,8%,-83*,?,-22%,-6
Cc1[nH]c2ccccc2c1/C=C/C(=O)c1ccccc1,28µM*,21µM*,-12,18µM*,?,-12
Cc1ccc(-c2nc3cnccn3c2Nc2ccccc2)o1,0%,23µM*,36,?,-14%,-19
O=C(c1ccccc1)c1c[nH]c(C(=O)C(Cl)(Cl)Cl)c1,-3%,?,-18,8%,0%,8
Cc1cc2ncn(/N=C/c3ccc([N+](=O)[O-])s3)c2cc1C,1%,-5%,0,?,-8%,-98*
CCCN(CC(=O)Nc1ccccc1Br)CC(=O)Nc1ccc(F)c(F)c1F,-4%,-2%,?,1%,0%,17
CC1=C(C)/C(=N\OC(=O)/C=C/c2ccccc2)C=CC1=O,6%,?,37,?,-1%,-12
Cc1cccc(-c2nc(CN3CCCC(C(=O)N4CCN(c5cc(Cl)ccc5C)CC4)C3)c(C)o2)c1 (configuration not stated),1%,·,·,·,-1%,·
N#C/C(=C/c1ccc(N2CCCCC2)cc1)c1cccc(F)c1,7%,6%,-20,1%,-5%,-17
CCCn1nc(NC(=O)c2cccs2)c2cc3cc(OC)ccc3nc21,-6%,?,-18,15µM*,?,-11
Cc1ccc(CCNC(=O)c2c[nH]c3ccc(S(=O)(=O)Nc4cccc(C(F)(F)F)c4)cc3c2=O)cc1,3%,·,·,·,-6%,·
CSc1snc(SCC(N)=O)c1C#N,3%,1%,-7,-6%,-7%,-3
O=[N+]([O-])c1ccc(/C=N/Nc2cc(Cl)nc(-c3ccccc3)n2)cc1,6%,2%,-1,-5%,-4%,-14
